Assay [1] is described as follows: growth inhibition of DIPG glioma cells, dose response, cell-based, SU-DIPG-XVII, MIPE5.0, CellTiter-Glo, qHTS (AID 1347060).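 For AC50: cells exposed to compound for 48 hours before viability readout.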 As to conditions: SU-DIPG-XVII viability, CellTiter-Glo ATP luminescence.
The nature of assay [2]: growth inhibition of DIPG glioma cells, dose response, cell-based, SU-DIPG-XIII, MIPE4.0, CellTiter-Glo, qHTS (AID 1347061; cut-off not given, nearly all actives have AC50 up to about 37 µM;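 note: cells exposed to compound for 48 hours before readout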). The conditions noted are these: SU-DIPG-XIII viability, CellTiter-Glo ATP luminescence. (In general: ATP-based viability assays read luminescence as a measure of living cells.)
The nature of assay [3]: growth inhibition of DIPG glioma cells, dose response, cell-based, JHH-DIPG-1, MIPE4.0, CellTiter-Glo, qHTS (AID 1347062; cut-off not given, nearly all actives have AC50 up to about 27 µM;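 for AC50: cells exposed to compound for two days before readout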). The conditions noted are these: JHH-DIPG-1 viability, CellTiter-Glo ATP luminescence.
Assay [4] is described as follows: growth inhibition of DIPG glioma cells, dose response, cell-based, SU-DIPG-XIII, MIPE5.0, CellTiter-Glo, qHTS (AID 1347064; cut-off not given, nearly all actives have AC50 up to about 23 µM;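 for AC50: cells exposed to compound for 48 hours before the viability read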). The conditions noted are these: SU-DIPG-XIII viability, CellTiter-Glo ATP luminescence.
The nature of assay [5]: viability loss in pontine glioma line – cell-based, SU-DIPG-XXV, MIPE5.0, CellTiter-Glo, qHTS, dose response (AID 1347065).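 Note: cells exposed to compound for 48 hours before ATP readout.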 The conditions noted are these: CellTiter-Glo ATP luminescence.
The nature of assay [6]: SU-DIPG-VI glioma cell viability, MIPE4.0 library, CellTiter-Glo luminescence, qHTS (AID 1347066; cut-off not given, nearly all actives have AC50 up to about 30 µM;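 note: cells exposed to compound for 48 hours before readout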). The conditions noted are these: CellTiter-Glo ATP luminescence.
Assay [7] can be described thus: SU-DIPG-XXV glioma cell viability, MIPE5.0 library, qHTS (AID 1347068; cut-off not given, nearly all actives have IC50 up to about 30 µM;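 for IC50: cells exposed to compound for 48 hours before viability readout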).
The nature of assay [8]: JHH-DIPG-1 glioma cell viability, MIPE5.0 library, CellTiter-Glo luminescence, qHTS (AID 1347067).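 Note: cells exposed to compound for 48 hours before readout.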 The conditions noted are these: JHH-DIPG-1 glioma viability, CellTiter-Glo ATP luminescence.
Assay [9] in a line: sensitizers of A549 cells to miR-34 induction, primary screen, imaging, A549 dox-inducible miR-34, nuclei and caspase counts (AID 1347080;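 active = compounds whose cell count with miR-34 switched on is under 0.7 times the count with it off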). As to conditions: A549 miR-34 inducible, Hoechst nuclei count, 48 h.
Assay [10] is described as follows: survival rescue of mitochondrial mutant cells in low glucose, primary screen, MELAS cybrids, Rieske KO mouse fibroblasts, CellTiter-Glo (AID 1508586;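 active = mean z-score across replicates of 1.96 or higher in either the MELAS or the Rieske mutant cell line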;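 note: z relative to plate mean and SD of compound and empty wells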).
Assay [11] can be described thus: modifiers of HSF1 nuclear foci, imaging, Selleck Cancer Library (AID 1347162; in the data active = plate-normalised HSF1 focus index below about 0.46). The conditions noted are these: human cells, at 10 µM; SSMD: measured here: HSF1 foci SSMD mean; cell count: measured here: cell number; plate-normalised HSF1 focus index: stronger effect = lower value.
Assay [12] can be described thus: growth inhibition of DIPG glioma cells, dose response, cell-based, SU-DIPG-IV, MIPE4.0, CellTiter-Glo, qHTS (AID 1347063; cut-off not given, nearly all actives have AC50 up to about 30 µM;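 note: compound exposure lasted 48 hours before the viability readout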). The conditions noted are these: SU-DIPG-IV viability, CellTiter-Glo ATP luminescence.
The mark [13] stands for this setting: MELAS cybrid survival, CellTiter-Glo 48 h, stronger effect = higher value.
Where [14] appears, read: Rieske KO mouse fibroblast survival, CellTiter-Glo 72 h.

By AC50 is commonly meant the concentration at which the activity in the assay is half-maximal. Broadly, the IC50 is the midpoint of a concentration-inhibition curve.

Where “and” joins values, the source holds several entries; their conditions need not be identical. Equal entries are not always repeated. Records with an inconclusive call do not appear. Calls of active or inactive are those of the source. Unless noted, no cut-off is given here; in the data, nearly all actives have AC50 up to about 26 µM.

Take `Cn1c(CNc2ccc(C(=N)N)cc2)nc2cc(C(=O)N(CCC(=O)O)c3ccccn3)ccc21`: the result in assay [1], in assay [2], in assay [3], in assay [4], in assay [5] and in assay [6] was inactive. Moreover, the call in assay [7] was inactive.
In the case of `CN(CC(=O)N(Cc1ccc(C2CCCCC2)cc1)c1ccc(C(=O)O)c(O)c1)S(=O)(=O)c1c(F)c(F)c(F)c(F)c1F`, the AC50 in assay [1] was 8.33 µM (active); in assay [2], 11.8 µM (active); in assay [3], 16.6 µM (active); in assay [4], 6.61 µM (active); in assay [5], 9.34 µM (active); in [6], 3.32 µM (active). Further, the AC50 in assay [8] was 3.72 µM (active). The IC50 in [7] is 8.33 µM (active).
For the molecule `O=C(O)CCCc1c[nH]c2ccccc12`, the outcome in assay [1], in [2], in [3], in assay [4], in assay [5] and in [6] was inactive. The outcome in [8] and in assay [7] was inactive. Further, the fold change in [9] (stronger effect = lower value, cell number ratio, induced over uninduced) was 0.897 (inactive) and 0.923 (inactive); in [9] (measured here: relative caspase fold change +Dox/-Dox) it was 0.369 and 0.81. The cell count in assay [9] (measured here: total cells with miR-34 induction, stronger effect = lower value) was 8600 and 8570; in [9] (measured here: total cells without miR-34 induction), 9590 and 9280. In addition, the z-score in assay [10] (setting [13]) is 0.687 (inactive) and -0.261 (inactive); in assay [10] (setting [14]) it was 0.218 and 0.556.
Take `O=C(O)C1=CC(O)C(O)[C@H](O)C1` (some centres not stated): the molecule was classed as inactive in assay [1], in [2], in [3], in [4], in assay [5] and in assay [8]. In addition, the molecule was classed as inactive in assay [7].
For the molecule `CO[C@H]1/C=C/O[C@@]2(C)Oc3c(C)c(O)c4c(O)c(c5c(nc6cc(C)ccn65)c4c3C2=O)NC(=O)/C(C)=C\C=C\[C@H](C)[C@H](O)[C@@H](C)[C@@H](O)[C@@H](C)[C@H](OC(C)=O)[C@@H]1C`, the AC50 is 16.6 µM (active) in assay [1], 13.2 µM (active) in assay [4], 23.5 µM (active) in assay [5] and 14.8 µM (active) in assay [8]. Further, the molecule was called inactive in [2] and in assay [3]. The results for the z-score in assay [10] (setting [13]) and in assay [10] (setting [14]) were 0.239 (inactive) and -0.714, respectively.
With `CC(=O)OCCN1C(=O)c2c(C)nc3ccc(S(=O)(=O)N4CCOCC4)cc3c2C1=O`, the molecule was called inactive in assay [1], in [2], in [3], in assay [4], in assay [5] and in assay [6]. The molecule was called inactive in assay [8] and in assay [7]. The same molecule registered an SSMD in assay [11] of 2.02. In addition, the cell count in assay [11] is 7180. Further, the plate-normalised HSF1 focus index in [11] is 1.12 (inactive).
Consider `COc1cc2c(cc1-c1c(C)noc1C)ncc1[nH]c(=O)n([C@H](C)c3ccccn3)c12`, for which the outcome in assay [1], in [8] and in assay [7] was inactive. Also, the AC50 in assay [2] is 10.5 µM (active); in assay [3] it was 23.5 µM (active); in assay [12], 13.2 µM (active); in assay [6], 4.18 µM (active).

These data come from PubChem BioAssay.
